Shown are actives, neighbours in structure and some others; about 3.1% of the full set was active somewhere.
CASP6 VEID inh: inhibitors of human caspase-6 | P55212 | purified caspase-6, Z-VEID-R110 cleavage fluorescence | inhibition, % at 12.5 µM | 350,000 compounds, 0.53% hits;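 active = mean inhibition across replicates at least about 35%, with every replicate also reaching that limit, limit read from the data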
ERAP1 HTS inh: blocks human ERAP1 aminopeptidase activity; AID 652197; recombinant ERAP1, Leu-AMC fluorescence, 60 min; 340,000 compounds, 0.15% hits; inhibition, % at 10.7 µM;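 active = mean replicate inhibition of at least 30%, or all replicates individually reaching that 30% level; inactive = mean below 30% and not every replicate reaching it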
FGF22 binding: binders of recombinant human FGF22 by thermal shift; Q9HCT0; SYPRO orange fluorescence; percent of sucrose octasulfate shift, DMSO zero; activity (Tm shift, normalised), % at 9.99 µM; 340,000 compounds, 1.5% hits;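 active = mean Tm shift, scaled 0 neutral to 100 positive control, at about 1.3% or above, every replicate too, limit read from the data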
SIRT5 inh: sirtuin-5 (human) deacylase inhibition; Q9NXA8; Purified SirT5, succinyl-peptide AMC, trypsin-coupled fluorescence; inhibition, % at 15 µM; 330,000 compounds, 1.1% hits; AID 652115; in the data active = inhibition above about 15%
A number is an active result; – = inactive; · = no result shown.

SMILES	CASP6 VEID inh	ERAP1 HTS inh	FGF22 binding	SIRT5 inh
O=C(c1ccc(F)cc1)N1CC(=O)N2[C@H](CO)[C@H](c3ccc(C#CC4CCCCC4)cc3)[C@H]2C1	–	–	·	–
CC(C)NC(=O)N(C)C[C@H]1OCCCC[C@@H](C)Oc2ccc(N(C)C)cc2C(=O)N([C@@H](C)CO)C[C@H]1C	–	–	–	–
C[C@]1(C(=O)NCc2cc(F)cc(C(F)(F)F)c2)C=C[C@@H](Cc2ccccc2)N1C(=O)c1ccccc1	–	–	–	34
N=C1/C(=C\c2ccc(Br)o2)C(=O)N=C2SC(CC(=O)N3CCOCC3)=NN12	61	–	–	28
N=c1c(C(=O)NCCN2CCOCC2)cc2c(=O)n3ccccc3nc2n1CCCN1CCOCC1	–	36.6	–	–
Nc1nc(-c2ccccc2)[nH]c(=O)c1N=O	49	–	–	–
C[C@@H]1CN([C@@H](C)CO)C(=O)c2cc(NC(=O)Cc3cn(C)c4ccccc34)ccc2O[C@H]1CN(C)Cc1ccc(Cl)c(Cl)c1	–	–	–	26
COCCNC(=O)C[C@H]1CC[C@H]2[C@@H](COc3ccc(NC(=O)Cc4ccccc4)cc3C(=O)N2C)O1	–	–	–	–
C[C@H]1CN([C@@H](C)CO)C(=O)c2ccccc2-c2ccccc2CO[C@H]1CN(C)Cc1ccc(F)cc1	–	–	–	23
O=C(CSc1nnc(COc2ccc(Cl)cc2)o1)N1CCCCC1	–	–	–	–
O=C(COc1nncc2ccccc12)Nc1ccc(F)c(F)c1	–	–	43	–
O=C(Cc1c[nH]c2ccccc12)N1CCN(S(=O)(=O)c2ccc(F)cc2)CC1	–	–	–	·
CN1CCN(C(=O)C[C@H]2CC[C@@H]3[C@H](COC[C@H](O)CN3C(=O)C3CCOCC3)O2)CC1	–	–	–	–
O=C(C[C@H]1CC[C@H](NC(=O)c2ccncc2)[C@H](CO)O1)NCC1CC1	–	–	–	–
COc1cccc(NC(=O)N(C)C[C@@H]2Oc3cc(/C=C/c4ccccc4)ccc3S(=O)(=O)N([C@H](C)CO)C[C@@H]2C)c1	–	–	–	–
COc1cccc(NC(=O)CCNS(=O)(=O)c2cccc3nsnc23)c1	–	–	44	–
CN(C)C(=O)c1cc(C(=O)c2ccccc2Cl)c[nH]1	–	–	43	–
S=c1[nH]nc(C2COc3ccccc3O2)o1 (stereo not given)	–	–	·	–
COc1ccccc1[N+](=O)[O-]	–	–	–	·
COc1ccc(C(=O)N2CCN(S(=O)(=O)c3ccc(C)cc3)CC2)cc1S(=O)(=O)N1CCOCC1	–	·	–	20
CN1c2ccc(-c3ccc(F)cc3)cc2[C@H]2[C@H](CCN2S(=O)(=O)c2cccc(F)c2)[C@@H]1CO	–	–	–	–
C[C@H](CO)N1C[C@H](C)[C@@H](CN(C)Cc2ccc(C(F)(F)F)cc2)Oc2c(NC(=O)c3nc4ccccc4s3)cccc2C1=O	–	–	–	16
CC(C)n1c(SCC(=O)Nc2nncs2)nnc1C1CC1	–	–	–	–
O=C(NCc1ccc(F)cc1)C(c1ccccc1)N(C(=O)c1csnn1)c1ccccc1 (stereo not given)	–	–	–	–
CN1/C(=C/C(=O)CSc2ccccc2C(=O)O)C(C)(C)c2ccccc21	–	–	–	–
SMILES	CASP6 VEID inh	ERAP1 HTS inh	FGF22 binding	SIRT5 inh
Cc1oc2ccc(NS(=O)(=O)c3ccccc3)cc2c1C(=O)Nc1ccccc1	–	–	–	20.7
C[C@@H]1CCCCO[C@@H](CN(C)C(=O)Nc2ccccc2)[C@@H](C)CN([C@@H](C)CO)C(=O)c2cc(NC(=O)NC3CCCCC3)ccc2O1	–	–	·	–
O=C(C[C@H]1C[C@H]2c3cc(NC(=O)NC4CCCC4)ccc3O[C@H]2[C@H](CO)O1)NCc1ccccc1F	–	–	–	–
N#Cc1c(SCC(=O)Nc2nc3ccc(Br)cc3s2)sc2c(O)cc(=O)[nH]c12	–	–	–	–
COc1ccc(CN(C)C[C@H]2Oc3c(NC(=O)NC4CCCCC4)cccc3C(=O)N([C@H](C)CO)C[C@H]2C)cc1	–	–	–	–
COc1ccccc1NS(=O)(=O)c1cccc(C(=O)NCC(c2ccco2)N2CCCC2)c1 (stereo not given)	–	–	–	–
